# The source made the active and inactive calls. The calls were made as follows: active = hit-call score of the fitted dose curve at least 0.9, where 1 is the maximum; inactive = score below 0.9.
# Molecular target: human CK2 (alpha1/alpha2/beta) Other Protein Kinase, CSNK2A1 (gene 1457) (UniProt P68400)
# Test: ERF_TW_ENZ_hCSNK2A1: Eurofins (ERF) Enzymatic Radiometric [10 uM ATP] Assay for human CK2 (alpha1/alpha2/beta) Other Protein Kinase
# Method: ERF_TW_ENZ_hCSNK2A1 is a biochemical, single-readout assay that uses extracted gene-proteins in a cell-free assay. Measurements were taken 0.5 hour after chemical dosing in a 96-well plate. See CK2 (alpha1/alpha2/beta) Human Other Protein Kinase Enzymatic Radiometric Assay [10 uM ATP], Panlabs.ERF_TW_ENZ_hCSNK2A1 is an assay component calculated from the ERF_TW_ENZ_hCSNK2A1 assay. It is designed to measure enzyme activity using a type of enzyme reporter as detected by scintillation counting with radiometry technology.Data from the assay component ERF_TW_ENZ_hCSNK2A1 was analyzed at the assay endpoint, ERF_TW_ENZ_hCSNK2A1, in the positive analysis fitting direction relative to DMSO as the negative control and baseline of activity. Using a type of enzyme reporter, loss-of-signal activity can be used to understand changes in enzymatic activity as they relate to gene CSNK2A1. To generalize the intended target to other relatable targets, this assay endpoint is annotated to the kinase intended target family, where the subfamily is serine/threonine kinase.
# CK2a1(h) is incubated with 20mM HEPES pH7.4, 0.15M NaCl, 0.1mM EDTA, 5mM DTT, 0.1% Triton X-100, 165 uM […], 10 mM MgAcetate and [gamma-33P-ATP] (specific activity and concentration as required). The reaction is 17 initiated by the addition of the Mg/ATP mix. […]
# human CK2 (alpha1/alpha2/beta) Other Protein Kinase, CSNK2A1 (gene 1457), sequence (P68400 whole entry, looked up): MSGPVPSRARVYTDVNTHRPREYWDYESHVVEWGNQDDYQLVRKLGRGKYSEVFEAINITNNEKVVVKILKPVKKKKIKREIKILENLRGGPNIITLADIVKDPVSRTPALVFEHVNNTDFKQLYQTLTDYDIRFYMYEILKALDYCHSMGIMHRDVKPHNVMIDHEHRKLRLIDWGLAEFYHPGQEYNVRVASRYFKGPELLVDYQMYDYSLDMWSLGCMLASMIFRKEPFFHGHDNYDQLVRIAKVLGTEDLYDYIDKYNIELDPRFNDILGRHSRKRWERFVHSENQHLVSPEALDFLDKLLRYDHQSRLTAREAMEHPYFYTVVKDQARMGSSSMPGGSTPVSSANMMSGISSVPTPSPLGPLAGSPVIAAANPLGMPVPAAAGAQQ
row,Compound,AC50
1,O=C(/C=C/c1ccc(O)cc1)CC(=O)/C=C/c1ccc(O)cc1,2250 nM (active)

# From PubChem BioAssay AID2284072 (EPA ToxCast)
